Measurements taken from the supplement of paper PMC7411054.
Where a name gives a salt, the structure may show the parent alone.

Experiments:
Assay in all cases: phenotypically active (imaging signature differs from DMSO and reproducible) at any of 0.3-9 uM (binary (1 = active, 0 = inactive)); higher = active
Details in all cases: treatment time: 24 h
A549-ACTB-RAB5A = system: A549-ACTB-RAB5A
In short: (§1)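 Live-cell features were measured per well and normalised to solvent control wells after fifteen gene-edited A549, HepG2 and WPMY1 reporter lines had been treated for 24 h at 0.3, 1, 3 or 9 µM in four wells each. A condition was deviating when ≥3 of 4 wells sat beyond the 95th percentile of control Euclidean distances. It was reproducible when the median replicate Pearson correlation exceeded the 95th percentile of non-replicates. Phenotypic activity demanded both.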

A549-CANX-COX4 = system: A549-CANX-COX4
In short: as §1

A549-GM130-SQSTM1 = system: A549-GM130-SQSTM1
In short: as §1

A549-TP53BP1-CLTA = system: A549-TP53BP1-CLTA
In short: as §1

A549-TUBA1B-RELA = system: A549-TUBA1B-RELA
In short: as §1

HepG2-ACTB-RAB5A = system: HepG2-ACTB-RAB5A
In short: as §1

HepG2-CANX-COX4 = system: HepG2-CANX-COX4
In short: as §1

HepG2-GM130-SQSTM1 = system: HepG2-GM130-SQSTM1
In short: as §1

HepG2-TP53BP1-CLTA = system: HepG2-TP53BP1-CLTA
In short: as §1

HepG2-TUBA1B-RELA = system: HepG2-TUBA1B-RELA
In short: as §1

WPMY1-ACTB-RAB5A = system: WPMY1-ACTB-RAB5A
In short: as §1

WPMY1-CANX-COX4 = system: WPMY1-CANX-COX4
In short: as §1

WPMY1-GM130-SQSTM1 = system: WPMY1-GM130-SQSTM1
In short: as §1

WPMY1-TP53BP1-CLTA = system: WPMY1-TP53BP1-CLTA
In short: as §1

WPMY1-TUBA1B-RELA = system: WPMY1-TUBA1B-RELA
In short: as §1

Measured: phenotypically active

CN1CC[C@]23c4ccccc4N[C@H]1[C@]21CCN(C)[C@H]3Nc2ccccc21 [Calycanthine]
inactive: A549-ACTB-RAB5A 0 | A549-CANX-COX4 0 | A549-GM130-SQSTM1 0 | A549-TP53BP1-CLTA 0 | A549-TUBA1B-RELA 0 | HepG2-ACTB-RAB5A 0 | HepG2-CANX-COX4 0 | HepG2-GM130-SQSTM1 0 | HepG2-TP53BP1-CLTA 0 | HepG2-TUBA1B-RELA 0 | WPMY1-ACTB-RAB5A 0 | WPMY1-CANX-COX4 0 | WPMY1-GM130-SQSTM1 0 | WPMY1-TP53BP1-CLTA 0 | WPMY1-TUBA1B-RELA 0

Cc1c(-c2cnccn2)ssc1=S [Oltipraz]
inactive: A549-ACTB-RAB5A 0 | A549-CANX-COX4 0 | A549-GM130-SQSTM1 0 | A549-TP53BP1-CLTA 0 | A549-TUBA1B-RELA 0 | HepG2-ACTB-RAB5A 0 | HepG2-CANX-COX4 0 | HepG2-GM130-SQSTM1 0 | HepG2-TP53BP1-CLTA 0 | HepG2-TUBA1B-RELA 0 | WPMY1-ACTB-RAB5A 0 | WPMY1-CANX-COX4 0 | WPMY1-GM130-SQSTM1 0 | WPMY1-TP53BP1-CLTA 0 | WPMY1-TUBA1B-RELA 0

O=C(O)CCNC(=O)c1ccc(/N=N/c2ccc(O)c(C(=O)O)c2)cc1 [balsalazide]
inactive: A549-ACTB-RAB5A 0 | A549-CANX-COX4 0 | A549-GM130-SQSTM1 0 | A549-TP53BP1-CLTA 0 | A549-TUBA1B-RELA 0 | HepG2-ACTB-RAB5A 0 | HepG2-CANX-COX4 0 | HepG2-GM130-SQSTM1 0 | HepG2-TP53BP1-CLTA 0 | HepG2-TUBA1B-RELA 0 | WPMY1-ACTB-RAB5A 0 | WPMY1-CANX-COX4 0 | WPMY1-GM130-SQSTM1 0 | WPMY1-TP53BP1-CLTA 0 | WPMY1-TUBA1B-RELA 0

CCCCCCC(=O)OC1CC(C)(C)NC(C)(C)C1 [TMPH hydrochloride]
inactive: A549-ACTB-RAB5A 0 | A549-CANX-COX4 0 | A549-GM130-SQSTM1 0 | A549-TP53BP1-CLTA 0 | A549-TUBA1B-RELA 0 | HepG2-ACTB-RAB5A 0 | HepG2-CANX-COX4 0 | HepG2-GM130-SQSTM1 0 | HepG2-TP53BP1-CLTA 0 | HepG2-TUBA1B-RELA 0 | WPMY1-ACTB-RAB5A 0 | WPMY1-CANX-COX4 0 | WPMY1-GM130-SQSTM1 0 | WPMY1-TP53BP1-CLTA 0 | WPMY1-TUBA1B-RELA 0

COc1cc(C#N)ccc1S(=O)(=O)Nc1ccc2c(c1)cc(C)c(=O)n2C
inactive: A549-ACTB-RAB5A 0 | A549-CANX-COX4 0 | A549-GM130-SQSTM1 0 | A549-TP53BP1-CLTA 0 | A549-TUBA1B-RELA 0 | HepG2-ACTB-RAB5A 0 | HepG2-CANX-COX4 0 | HepG2-GM130-SQSTM1 0 | HepG2-TP53BP1-CLTA 0 | HepG2-TUBA1B-RELA 0 | WPMY1-ACTB-RAB5A 0 | WPMY1-CANX-COX4 0 | WPMY1-GM130-SQSTM1 0 | WPMY1-TP53BP1-CLTA 0 | WPMY1-TUBA1B-RELA 0

C[n+]1cccc(C(=O)O)c1 [Trigonelline hydrochloride]
inactive: A549-ACTB-RAB5A 0 | A549-CANX-COX4 0 | A549-GM130-SQSTM1 0 | A549-TP53BP1-CLTA 0 | A549-TUBA1B-RELA 0 | HepG2-ACTB-RAB5A 0 | HepG2-CANX-COX4 0 | HepG2-GM130-SQSTM1 0 | HepG2-TP53BP1-CLTA 0 | HepG2-TUBA1B-RELA 0 | WPMY1-ACTB-RAB5A 0 | WPMY1-CANX-COX4 0 | WPMY1-GM130-SQSTM1 0 | WPMY1-TP53BP1-CLTA 0 | WPMY1-TUBA1B-RELA 0

CCc1ccc(CCOc2ccc(CC3SC(=O)NC3=O)cc2)nc1 (stereo not given) [Pioglitazone hydrochloride]
inactive: A549-ACTB-RAB5A 0 | A549-CANX-COX4 0 | A549-GM130-SQSTM1 0 | A549-TP53BP1-CLTA 0 | A549-TUBA1B-RELA 0 | HepG2-ACTB-RAB5A 0 | HepG2-CANX-COX4 0 | HepG2-GM130-SQSTM1 0 | HepG2-TP53BP1-CLTA 0 | HepG2-TUBA1B-RELA 0 | WPMY1-ACTB-RAB5A 0 | WPMY1-CANX-COX4 0 | WPMY1-GM130-SQSTM1 0 | WPMY1-TP53BP1-CLTA 0 | WPMY1-TUBA1B-RELA 0

CC(=O)OC(C)C[N+](C)(C)C (stereo not given) [methacholine]
inactive: A549-ACTB-RAB5A 0 | A549-CANX-COX4 0 | A549-GM130-SQSTM1 0 | A549-TP53BP1-CLTA 0 | A549-TUBA1B-RELA 0 | HepG2-ACTB-RAB5A 0 | HepG2-CANX-COX4 0 | HepG2-GM130-SQSTM1 0 | HepG2-TP53BP1-CLTA 0 | HepG2-TUBA1B-RELA 0 | WPMY1-ACTB-RAB5A 0 | WPMY1-CANX-COX4 0 | WPMY1-GM130-SQSTM1 0 | WPMY1-TP53BP1-CLTA 0 | WPMY1-TUBA1B-RELA 0

COc1c2c(cc3oc(CO)cc(=O)c13)O[C@@H](C(C)(C)O)C2 [Cimifugin]
inactive: A549-ACTB-RAB5A 0 | A549-CANX-COX4 0 | A549-GM130-SQSTM1 0 | A549-TP53BP1-CLTA 0 | A549-TUBA1B-RELA 0 | HepG2-ACTB-RAB5A 0 | HepG2-CANX-COX4 0 | HepG2-GM130-SQSTM1 0 | HepG2-TP53BP1-CLTA 0 | HepG2-TUBA1B-RELA 0 | WPMY1-ACTB-RAB5A 0 | WPMY1-CANX-COX4 0 | WPMY1-GM130-SQSTM1 0 | WPMY1-TP53BP1-CLTA 0 | WPMY1-TUBA1B-RELA 0

O=S(=O)(NCCSSCCNS(=O)(=O)c1cc(Cl)ccc1Cl)c1cc(Cl)ccc1Cl
inactive: A549-ACTB-RAB5A 0 | A549-CANX-COX4 0 | A549-GM130-SQSTM1 0 | A549-TP53BP1-CLTA 0 | A549-TUBA1B-RELA 0 | HepG2-ACTB-RAB5A 0 | HepG2-CANX-COX4 0 | HepG2-GM130-SQSTM1 0 | HepG2-TP53BP1-CLTA 0 | HepG2-TUBA1B-RELA 0 | WPMY1-ACTB-RAB5A 0 | WPMY1-CANX-COX4 0 | WPMY1-GM130-SQSTM1 0 | WPMY1-TP53BP1-CLTA 0 | WPMY1-TUBA1B-RELA 0

C=C1C[C@]23C[C@@]1(O)CC[C@H]2[C@@]12C=C[C@H](O)[C@](C)(C(=O)O1)[C@H]2[C@@H]3C(=O)O [Gibberellic acid]
inactive: A549-ACTB-RAB5A 0 | A549-CANX-COX4 0 | A549-GM130-SQSTM1 0 | A549-TP53BP1-CLTA 0 | A549-TUBA1B-RELA 0 | HepG2-ACTB-RAB5A 0 | HepG2-CANX-COX4 0 | HepG2-GM130-SQSTM1 0 | HepG2-TP53BP1-CLTA 0 | HepG2-TUBA1B-RELA 0 | WPMY1-ACTB-RAB5A 0 | WPMY1-CANX-COX4 0 | WPMY1-GM130-SQSTM1 0 | WPMY1-TP53BP1-CLTA 0 | WPMY1-TUBA1B-RELA 0
